# Test results as given in PMC7862700, “An all-to-all approach to the identification of sequence-specific readers for epigenetic DNA modifications on cytosine”.
# How the values were obtained:
# Assay in all cases: DAPPL (digital affinity profiling via proximity ligation, sequencing); 10 mM Tris-HCl pH 7.5, 50 mM NaCl, 1 mM DTT, 4% glycerol, room temperature, 30 min; GST-TFs on glutathione beads, 16-mer random dsDNA library, 0.1% formaldehyde crosslink after washing; high values mean tight binding
# FLI1 = molecular target: T1, FLI1 (Homo sapiens, UniProt Q01543 1-452); conditions: protein: recombinant; tags: N-terminal GST; dsDNA, one strand shown
# T1 sequence: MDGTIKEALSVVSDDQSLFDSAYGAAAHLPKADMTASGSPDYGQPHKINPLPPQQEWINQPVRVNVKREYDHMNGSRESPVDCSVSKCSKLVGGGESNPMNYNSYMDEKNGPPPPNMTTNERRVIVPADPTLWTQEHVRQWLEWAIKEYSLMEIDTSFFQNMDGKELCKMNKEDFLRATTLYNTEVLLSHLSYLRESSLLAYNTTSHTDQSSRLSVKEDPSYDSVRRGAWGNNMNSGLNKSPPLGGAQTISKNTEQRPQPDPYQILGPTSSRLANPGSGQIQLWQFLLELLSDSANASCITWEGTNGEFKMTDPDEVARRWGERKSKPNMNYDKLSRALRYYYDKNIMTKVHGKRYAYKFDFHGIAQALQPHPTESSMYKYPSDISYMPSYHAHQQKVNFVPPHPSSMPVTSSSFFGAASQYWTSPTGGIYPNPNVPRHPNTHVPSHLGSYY
# Outline: (§1)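 GST fusions of human transcription factors were expressed in yeast and captured with glutathione beads. Once given DNA barcodes and pooled alongside a tag-only sample, they were incubated for 30 min at room temperature with 200 nmole of a random double-stranded 16-mer DNA library in Tris/NaCl/DTT/glycerol buffer, then washed, crosslinked (0.1% formaldehyde), proximity-ligated, PCR-amplified and sequenced on an Illumina NextSeq500. The binding signal of each hexamer is its read frequency for a factor divided by its frequency for the tag-only sample.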
# ELK1 = molecular target: T2, ELK1 (Homo sapiens, UniProt P19419 1-428); conditions: protein: recombinant; tags: N-terminal GST; dsDNA, one strand shown
# T2 sequence: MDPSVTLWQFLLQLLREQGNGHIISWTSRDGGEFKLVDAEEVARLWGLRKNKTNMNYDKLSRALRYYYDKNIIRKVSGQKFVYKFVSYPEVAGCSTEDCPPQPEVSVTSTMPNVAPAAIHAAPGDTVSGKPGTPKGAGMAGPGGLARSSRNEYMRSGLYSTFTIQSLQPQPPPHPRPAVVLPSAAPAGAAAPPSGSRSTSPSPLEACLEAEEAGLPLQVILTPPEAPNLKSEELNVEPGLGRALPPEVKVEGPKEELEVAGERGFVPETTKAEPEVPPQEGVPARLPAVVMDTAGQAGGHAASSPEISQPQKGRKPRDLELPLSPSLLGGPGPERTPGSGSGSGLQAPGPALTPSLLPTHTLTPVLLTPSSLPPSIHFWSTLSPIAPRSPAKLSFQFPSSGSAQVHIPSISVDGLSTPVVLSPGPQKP
# Outline: as §1
# GABPA = molecular target: T3, GABPA (Homo sapiens, UniProt Q06546 1-454); conditions: protein: recombinant; tags: N-terminal GST; dsDNA, one strand shown
# T3 sequence: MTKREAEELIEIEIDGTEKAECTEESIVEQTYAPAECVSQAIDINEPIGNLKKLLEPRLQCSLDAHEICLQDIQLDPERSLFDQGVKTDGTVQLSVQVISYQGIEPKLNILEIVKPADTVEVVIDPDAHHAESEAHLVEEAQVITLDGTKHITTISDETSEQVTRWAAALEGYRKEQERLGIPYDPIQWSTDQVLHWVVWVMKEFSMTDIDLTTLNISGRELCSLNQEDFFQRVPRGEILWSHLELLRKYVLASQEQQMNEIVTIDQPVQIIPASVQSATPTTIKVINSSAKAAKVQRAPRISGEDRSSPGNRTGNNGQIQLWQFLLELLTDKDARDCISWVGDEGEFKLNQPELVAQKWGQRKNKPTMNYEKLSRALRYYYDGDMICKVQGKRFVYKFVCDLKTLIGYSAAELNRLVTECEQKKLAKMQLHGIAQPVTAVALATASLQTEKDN
# Outline: as §1
# ERG = molecular target: T4, ERG (Homo sapiens, UniProt P11308 1-479); conditions: protein: recombinant; tags: N-terminal GST; dsDNA, one strand shown
# T4 sequence: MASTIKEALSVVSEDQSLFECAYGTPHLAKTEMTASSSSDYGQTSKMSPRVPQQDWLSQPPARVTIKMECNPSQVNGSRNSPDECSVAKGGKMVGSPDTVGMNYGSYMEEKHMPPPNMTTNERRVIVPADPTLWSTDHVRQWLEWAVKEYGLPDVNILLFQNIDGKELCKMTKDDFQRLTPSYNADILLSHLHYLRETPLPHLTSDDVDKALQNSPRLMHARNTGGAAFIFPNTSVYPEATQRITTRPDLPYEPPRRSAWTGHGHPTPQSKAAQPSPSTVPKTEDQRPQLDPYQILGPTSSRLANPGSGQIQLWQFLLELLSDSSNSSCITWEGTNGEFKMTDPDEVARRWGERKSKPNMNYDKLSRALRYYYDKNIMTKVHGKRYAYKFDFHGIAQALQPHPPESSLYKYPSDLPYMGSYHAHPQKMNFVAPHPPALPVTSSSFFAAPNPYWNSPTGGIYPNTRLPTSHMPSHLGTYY
# Outline: as §1
# ELF1 = ELF1 (Homo sapiens, UniProt P32519 1-619); conditions: protein: recombinant; tags: N-terminal GST; dsDNA, one strand shown
# Chain of ELF1 (P32519 whole entry): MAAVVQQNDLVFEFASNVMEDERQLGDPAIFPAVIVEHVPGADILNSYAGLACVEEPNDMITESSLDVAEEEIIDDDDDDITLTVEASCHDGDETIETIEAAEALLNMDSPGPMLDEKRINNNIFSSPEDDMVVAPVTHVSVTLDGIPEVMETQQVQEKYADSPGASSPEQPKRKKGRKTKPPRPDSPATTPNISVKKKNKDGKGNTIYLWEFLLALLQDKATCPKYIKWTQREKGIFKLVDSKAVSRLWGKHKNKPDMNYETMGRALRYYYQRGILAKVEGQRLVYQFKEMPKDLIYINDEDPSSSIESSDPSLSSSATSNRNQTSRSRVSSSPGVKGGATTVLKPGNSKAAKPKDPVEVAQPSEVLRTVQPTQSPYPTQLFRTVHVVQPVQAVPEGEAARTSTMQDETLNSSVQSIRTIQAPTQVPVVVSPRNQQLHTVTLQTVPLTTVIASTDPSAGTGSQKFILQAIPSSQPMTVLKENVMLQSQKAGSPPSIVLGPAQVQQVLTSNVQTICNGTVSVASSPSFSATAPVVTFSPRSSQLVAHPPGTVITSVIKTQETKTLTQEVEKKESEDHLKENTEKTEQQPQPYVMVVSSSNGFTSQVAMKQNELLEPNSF
# Outline: as §1
# EHF = molecular target: T5, EHF (Homo sapiens, UniProt Q9NZC4 1-300); conditions: protein: recombinant; tags: N-terminal GST; dsDNA, one strand shown
# T5 sequence: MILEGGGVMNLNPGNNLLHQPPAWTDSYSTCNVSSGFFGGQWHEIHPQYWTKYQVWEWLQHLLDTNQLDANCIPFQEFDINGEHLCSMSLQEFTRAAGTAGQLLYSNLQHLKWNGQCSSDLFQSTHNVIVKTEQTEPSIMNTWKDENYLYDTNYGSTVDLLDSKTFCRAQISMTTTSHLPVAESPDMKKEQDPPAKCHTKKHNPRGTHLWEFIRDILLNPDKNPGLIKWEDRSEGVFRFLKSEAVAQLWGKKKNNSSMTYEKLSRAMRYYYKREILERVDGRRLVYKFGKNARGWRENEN
# Outline: as §1
# SPI1 = SPI1 (Homo sapiens, UniProt P17947 1-270); conditions: protein: recombinant; tags: N-terminal GST; dsDNA, one strand shown
# Outline: as §1
# SPIB = SPIB (Homo sapiens, UniProt Q01892 1-262); conditions: protein: recombinant; tags: N-terminal GST; dsDNA, one strand shown
# Chain of SPIB (Q01892 whole entry): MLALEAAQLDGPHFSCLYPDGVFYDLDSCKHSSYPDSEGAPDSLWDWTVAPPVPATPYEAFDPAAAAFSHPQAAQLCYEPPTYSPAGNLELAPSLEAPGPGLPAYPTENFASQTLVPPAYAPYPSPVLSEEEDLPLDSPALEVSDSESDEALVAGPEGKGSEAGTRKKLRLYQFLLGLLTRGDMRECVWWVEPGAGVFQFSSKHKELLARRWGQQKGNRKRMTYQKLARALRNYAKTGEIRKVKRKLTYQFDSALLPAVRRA
# Outline: as §1
# ELK3 = molecular target: T6, ELK3 (Homo sapiens, UniProt P41970 1-407); conditions: protein: recombinant; tags: N-terminal GST; dsDNA, one strand shown
# T6 sequence: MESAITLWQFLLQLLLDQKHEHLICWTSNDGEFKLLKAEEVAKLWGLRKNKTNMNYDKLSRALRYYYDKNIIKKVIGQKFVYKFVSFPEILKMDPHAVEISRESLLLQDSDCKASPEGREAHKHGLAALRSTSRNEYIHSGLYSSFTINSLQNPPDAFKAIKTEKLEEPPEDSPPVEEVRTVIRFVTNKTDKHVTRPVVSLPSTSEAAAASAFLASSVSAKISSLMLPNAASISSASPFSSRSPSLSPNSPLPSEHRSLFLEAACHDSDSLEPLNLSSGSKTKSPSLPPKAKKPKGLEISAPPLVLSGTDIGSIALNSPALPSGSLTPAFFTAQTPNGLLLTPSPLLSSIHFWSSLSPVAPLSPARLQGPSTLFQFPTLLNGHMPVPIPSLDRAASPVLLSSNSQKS
# Outline: as §1
# FEV = molecular target: T7, FEV (Homo sapiens, UniProt Q99581 1-238); conditions: protein: recombinant; tags: N-terminal GST; dsDNA, one strand shown
# T7 sequence: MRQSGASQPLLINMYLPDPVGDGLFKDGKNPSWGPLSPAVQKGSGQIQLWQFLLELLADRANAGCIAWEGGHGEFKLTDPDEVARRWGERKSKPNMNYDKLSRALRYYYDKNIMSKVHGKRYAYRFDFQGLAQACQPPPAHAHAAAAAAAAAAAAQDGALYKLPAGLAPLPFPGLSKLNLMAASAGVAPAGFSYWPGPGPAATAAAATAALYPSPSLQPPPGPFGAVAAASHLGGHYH
# Outline: as §1
# ETV5 = ETV5 (Homo sapiens, UniProt P41161 1-510); conditions: protein: recombinant; tags: N-terminal GST; dsDNA, one strand shown
# Chain of ETV5 (P41161 whole entry): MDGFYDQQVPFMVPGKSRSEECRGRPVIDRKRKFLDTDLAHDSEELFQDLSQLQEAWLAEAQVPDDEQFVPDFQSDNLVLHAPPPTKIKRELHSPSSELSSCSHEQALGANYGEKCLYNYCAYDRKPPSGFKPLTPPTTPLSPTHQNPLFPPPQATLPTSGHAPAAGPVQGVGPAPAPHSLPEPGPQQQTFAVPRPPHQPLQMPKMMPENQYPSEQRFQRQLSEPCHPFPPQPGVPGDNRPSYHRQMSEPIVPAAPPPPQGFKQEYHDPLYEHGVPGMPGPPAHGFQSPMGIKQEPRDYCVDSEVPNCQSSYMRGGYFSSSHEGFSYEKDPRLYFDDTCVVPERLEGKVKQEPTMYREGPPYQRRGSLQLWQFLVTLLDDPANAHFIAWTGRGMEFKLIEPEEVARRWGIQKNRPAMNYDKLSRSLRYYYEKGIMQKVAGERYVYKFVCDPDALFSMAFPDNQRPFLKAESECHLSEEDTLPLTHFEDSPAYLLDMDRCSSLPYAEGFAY
# Outline: as §1
# HSF1 = HSF1 (Homo sapiens, UniProt Q00613 1-529); conditions: protein: recombinant; tags: N-terminal GST; chain copies: 3; dsDNA, one strand shown
# Chain of HSF1 (Q00613 whole entry): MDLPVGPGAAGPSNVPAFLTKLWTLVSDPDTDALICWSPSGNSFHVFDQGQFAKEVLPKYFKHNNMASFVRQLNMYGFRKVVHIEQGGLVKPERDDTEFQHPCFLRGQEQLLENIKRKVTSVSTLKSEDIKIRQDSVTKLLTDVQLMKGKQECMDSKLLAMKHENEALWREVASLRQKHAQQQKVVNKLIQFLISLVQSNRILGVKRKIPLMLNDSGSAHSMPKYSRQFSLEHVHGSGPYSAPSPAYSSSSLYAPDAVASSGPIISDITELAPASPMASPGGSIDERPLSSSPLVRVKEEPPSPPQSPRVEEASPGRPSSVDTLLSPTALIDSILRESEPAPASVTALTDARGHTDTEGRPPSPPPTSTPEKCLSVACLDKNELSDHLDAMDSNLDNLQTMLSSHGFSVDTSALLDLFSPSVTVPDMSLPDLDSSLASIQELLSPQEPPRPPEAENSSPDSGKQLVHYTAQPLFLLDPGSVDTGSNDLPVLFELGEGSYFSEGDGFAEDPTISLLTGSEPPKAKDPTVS
# Outline: as §1
# SPIC = molecular target: T8, SPIC (Homo sapiens, UniProt Q8N5J4 1-248); conditions: protein: recombinant; tags: N-terminal GST; dsDNA, one strand shown
# T8 sequence: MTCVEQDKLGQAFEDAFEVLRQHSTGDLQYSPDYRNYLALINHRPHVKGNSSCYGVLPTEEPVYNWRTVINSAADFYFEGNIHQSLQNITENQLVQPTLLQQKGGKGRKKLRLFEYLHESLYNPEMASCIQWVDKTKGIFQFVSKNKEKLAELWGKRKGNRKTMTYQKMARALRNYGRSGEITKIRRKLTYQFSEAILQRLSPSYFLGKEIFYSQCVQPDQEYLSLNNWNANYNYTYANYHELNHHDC
# Outline: as §1
# ELF4 = ELF4 (Homo sapiens, UniProt Q99607 1-663); conditions: protein: recombinant; tags: N-terminal GST; dsDNA, one strand shown
# Chain of ELF4 (Q99607 whole entry): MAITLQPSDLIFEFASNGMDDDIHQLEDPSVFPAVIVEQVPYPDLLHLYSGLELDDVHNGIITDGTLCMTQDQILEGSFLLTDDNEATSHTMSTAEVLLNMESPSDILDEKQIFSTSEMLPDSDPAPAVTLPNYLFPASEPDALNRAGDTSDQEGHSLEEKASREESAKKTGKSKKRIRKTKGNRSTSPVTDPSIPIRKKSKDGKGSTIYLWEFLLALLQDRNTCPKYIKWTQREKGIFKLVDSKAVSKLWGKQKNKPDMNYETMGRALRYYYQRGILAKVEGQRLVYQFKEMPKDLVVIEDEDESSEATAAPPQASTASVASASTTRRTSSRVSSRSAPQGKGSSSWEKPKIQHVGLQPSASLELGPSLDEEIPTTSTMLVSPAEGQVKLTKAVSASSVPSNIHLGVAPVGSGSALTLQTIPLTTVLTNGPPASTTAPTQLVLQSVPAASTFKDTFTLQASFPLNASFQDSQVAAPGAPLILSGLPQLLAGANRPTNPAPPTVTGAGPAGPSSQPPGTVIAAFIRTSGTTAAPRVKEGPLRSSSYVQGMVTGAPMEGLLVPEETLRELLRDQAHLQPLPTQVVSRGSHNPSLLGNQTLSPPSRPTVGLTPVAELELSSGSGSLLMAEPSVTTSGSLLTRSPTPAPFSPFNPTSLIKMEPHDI
# Outline: as §1
# ELK4 = molecular target: T9, ELK4 (Homo sapiens, UniProt P28324-2 1-405); conditions: protein: recombinant; tags: N-terminal GST; dsDNA, one strand shown
# T9 sequence: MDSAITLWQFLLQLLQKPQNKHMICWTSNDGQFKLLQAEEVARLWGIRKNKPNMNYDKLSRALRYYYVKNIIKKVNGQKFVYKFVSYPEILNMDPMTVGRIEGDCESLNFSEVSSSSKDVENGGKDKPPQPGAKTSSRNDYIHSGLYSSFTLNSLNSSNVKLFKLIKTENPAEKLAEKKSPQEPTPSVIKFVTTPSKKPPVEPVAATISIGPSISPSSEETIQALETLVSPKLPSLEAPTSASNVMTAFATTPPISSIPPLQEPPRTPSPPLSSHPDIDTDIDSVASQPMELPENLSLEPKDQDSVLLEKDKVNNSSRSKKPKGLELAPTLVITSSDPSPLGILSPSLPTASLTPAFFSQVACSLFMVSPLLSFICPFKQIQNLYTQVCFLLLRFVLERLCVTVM
# Outline: as §1
# ETV2 = molecular target: T10, ETV2 (Homo sapiens, UniProt O00321 1-342); conditions: protein: recombinant; tags: N-terminal GST; dsDNA, one strand shown
# T10 sequence: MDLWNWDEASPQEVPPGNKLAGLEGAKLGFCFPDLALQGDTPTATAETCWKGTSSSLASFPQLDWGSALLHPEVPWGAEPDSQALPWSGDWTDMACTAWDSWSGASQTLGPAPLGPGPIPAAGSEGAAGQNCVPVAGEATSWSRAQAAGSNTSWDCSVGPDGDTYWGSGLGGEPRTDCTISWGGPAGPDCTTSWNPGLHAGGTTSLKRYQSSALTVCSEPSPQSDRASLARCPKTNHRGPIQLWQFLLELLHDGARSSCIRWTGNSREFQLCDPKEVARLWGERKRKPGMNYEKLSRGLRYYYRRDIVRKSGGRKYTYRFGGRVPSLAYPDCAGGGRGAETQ
# Outline: as §1
# ELF3 = molecular target: T11, ELF3 (Homo sapiens, UniProt P78545 1-371); conditions: protein: recombinant; tags: N-terminal GST; dsDNA, one strand shown
# T11 sequence: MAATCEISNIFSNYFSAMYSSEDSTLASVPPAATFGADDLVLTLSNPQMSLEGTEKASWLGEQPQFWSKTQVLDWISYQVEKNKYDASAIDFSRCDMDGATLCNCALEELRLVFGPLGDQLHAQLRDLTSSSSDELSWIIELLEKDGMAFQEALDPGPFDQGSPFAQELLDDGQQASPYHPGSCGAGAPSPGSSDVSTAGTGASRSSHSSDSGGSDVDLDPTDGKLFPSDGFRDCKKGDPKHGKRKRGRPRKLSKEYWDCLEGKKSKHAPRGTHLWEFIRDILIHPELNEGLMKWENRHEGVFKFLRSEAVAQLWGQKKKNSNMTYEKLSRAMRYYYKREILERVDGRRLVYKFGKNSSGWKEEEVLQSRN
# Outline: as §1
# CRX = CRX (Homo sapiens, UniProt O43186 1-299); conditions: protein: recombinant; tags: N-terminal GST; dsDNA, one strand shown
# Chain of CRX (O43186 whole entry): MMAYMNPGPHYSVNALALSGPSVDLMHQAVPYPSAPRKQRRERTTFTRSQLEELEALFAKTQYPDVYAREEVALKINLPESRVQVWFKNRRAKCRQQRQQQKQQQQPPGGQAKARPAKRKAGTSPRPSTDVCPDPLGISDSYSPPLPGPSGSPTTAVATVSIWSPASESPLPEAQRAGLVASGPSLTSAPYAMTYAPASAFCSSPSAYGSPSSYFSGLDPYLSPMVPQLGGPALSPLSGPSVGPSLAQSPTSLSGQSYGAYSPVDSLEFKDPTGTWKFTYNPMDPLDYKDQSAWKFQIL
# Outline: as §1
# ETV1 = ETV1 (Homo sapiens, UniProt P50549 1-477); conditions: protein: recombinant; tags: N-terminal GST; dsDNA, one strand shown
# Chain of ETV1 (P50549 whole entry): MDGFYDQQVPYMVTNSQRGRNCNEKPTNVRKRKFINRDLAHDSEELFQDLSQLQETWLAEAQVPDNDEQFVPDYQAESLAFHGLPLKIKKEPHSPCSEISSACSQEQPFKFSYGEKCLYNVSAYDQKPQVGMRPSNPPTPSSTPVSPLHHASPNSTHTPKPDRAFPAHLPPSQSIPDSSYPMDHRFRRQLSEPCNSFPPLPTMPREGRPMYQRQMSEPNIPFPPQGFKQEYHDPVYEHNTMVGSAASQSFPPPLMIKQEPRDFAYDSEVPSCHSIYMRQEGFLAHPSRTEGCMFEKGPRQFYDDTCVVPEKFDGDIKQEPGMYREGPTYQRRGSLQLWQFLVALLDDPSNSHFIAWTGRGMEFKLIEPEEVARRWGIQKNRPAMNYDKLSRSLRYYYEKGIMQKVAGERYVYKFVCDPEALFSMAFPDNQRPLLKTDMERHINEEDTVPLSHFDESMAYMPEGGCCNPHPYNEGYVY
# Outline: as §1
sequence,measurement,setting,value
ATTTGC,binding signal,FLI1,"1.3 fold enrichment (6-mer frequency, TF over GST control)"
same,binding signal,ELK1,"1.36 fold enrichment (6-mer frequency, TF over GST control)"
same,binding signal,GABPA,"1.34 fold enrichment (6-mer frequency, TF over GST control)"
same,binding signal,ERG,"1.32 fold enrichment (6-mer frequency, TF over GST control)"
same,binding signal,ELF1,"1.34 fold enrichment (6-mer frequency, TF over GST control)"
same,binding signal,EHF,"1.17 fold enrichment (6-mer frequency, TF over GST control)"
same,binding signal,SPI1,"1.41 fold enrichment (6-mer frequency, TF over GST control)"
same,binding signal,SPIB,"1.32 fold enrichment (6-mer frequency, TF over GST control)"
same,binding signal,ELK3,"1.2 fold enrichment (6-mer frequency, TF over GST control)"
same,binding signal,FEV,"1.29 fold enrichment (6-mer frequency, TF over GST control)"
same,binding signal,ETV5,"1.4 fold enrichment (6-mer frequency, TF over GST control)"
same,binding signal,HSF1,"1.47 fold enrichment (6-mer frequency, TF over GST control)"
same,binding signal,SPIC,"1.29 fold enrichment (6-mer frequency, TF over GST control)"
same,binding signal,ELF4,"1.23 fold enrichment (6-mer frequency, TF over GST control)"
same,binding signal,ELK4,"1.3 fold enrichment (6-mer frequency, TF over GST control)"
same,binding signal,ETV2,"1.23 fold enrichment (6-mer frequency, TF over GST control)"
same,binding signal,ELF3,"1.33 fold enrichment (6-mer frequency, TF over GST control)"
same,binding signal,CRX,"1.5 fold enrichment (6-mer frequency, TF over GST control)"
same,binding signal,ETV1,"1.38 fold enrichment (6-mer frequency, TF over GST control)"
